# Inconclusive results are not listed. Values without a mark were called inactive. Activity calls are given as the source filed them. Calls follow the shape of the dose curve; as a rule, active = well fitted cell-killing curve with a large enough effect in the repeat runs; inconclusive = weak or mixed curves, or effect the other way; inactive = flat fitted curve, though single readings scatter.
# Assay: qHTS RealTime-Glo MT Cell Viability Assay in HEK293 cells - 32 hour (AID 1224868); also: nearly all actives have a fitted effect of over 50% in size; as to activity change, negative = cytotoxic: top concentration of the series differs between compounds
# Settings: RealTime-Glo luminescence; series mostly up to 76.8 µM; activity change, negative = cytotoxic: at the top concentration
# From the text: National Center for Advancing Translational Sciences [NCATS]
# NIH Chemical Genomics Center [NCGC]
# U.S. Environmental Protection Agency [EPA]
# National Institutes of Environmental Health Sciences [NIEHS]
# National Toxicology Program [NTP]
# U.S. Food and Drug Administration [FDA]
# Measure of cell viability is critical in the cell-base assay. Analysis of cell viability is necessary for the characterization of cell responses to cytotoxic drugs and environmental stress. A RealTime-Glo MT Cell Viability Assay to monitor cell viability in real time of continues cell culture during 40 hours of compound treatment was used to screen Tox21 10K library compounds in Hek293 cells. The RealTime-Glo MT Cell Viability Assay is a nonlytic, homogeneous, bioluminescent method to measure cell viability in real time using a simple, plate-based method. The assay involves adding NanoLuc luciferase and a cell-permeant prosubstrate to cells in culture. Viable cells reduce the proprietary prosubstrate to generate a substrate for NanoLuc luciferase. This substrate diffuses from cells into the surrounding culture medium, where it is rapidly used by the NanoLuc Enzyme to produce a luminescent signal. The signal correlates with the number of viable cells, making the assay well suited for cytotoxicity studies.
# Tox21 Assay Protocol Summary:
# The mixture of Hek293 cell suspension and reagents were dispensed at 600cells/6 ul/well in 1536-well tissue culture treated black solid bottom plates using a Multidrop dispenser. After the assay plates were incubated at a 37 C/5% CO2 incubator for 5 hours, 23 nL of compounds dissolved in DMSO, positive and negative controls was transferred to the assay plate by a pintool work station. The plates were incubated at 37 C for 40 hours. The luminescence intensity were measured at 0h, 8h, 16h, 24h, 32h and 40h time points using ViewLux plate reader during compound treatment.
# % is scaled to controls: 0 for no effect and ±100 for the full control effect; potency is read from the fitted curve at half-maximal effect.
SMILES,"activity change, negative = cytotoxic",Potency
CCCCCCCCCC=O,13.8%,
C=C(C)C(=O)OCCOc1ccccc1,7.04%,
CC(C)(C)c1cc(CCC(=O)OCC(COC(=O)CCc2cc(C(C)(C)C)c(O)c(C(C)(C)C)c2)(COC(=O)CCc2cc(C(C)(C)C)c(O)c(C(C)(C)C)c2)COC(=O)CCc2cc(C(C)(C)C)c(O)c(C(C)(C)C)c2)cc(C(C)(C)C)c1O,5.77% [at 35.3 µM],
O=CNc1ccccc1,-8.45%,
COc1ccc(C(C)=O)cc1,22.7%,
CC1=CCC(C(C)C)C=C1 (stereo not given),-16.9%,
c1ccc(OCc2ccc(CCCN3CCOCC3)cc2)cc1,,19 µM (active)
O=S1(=O)c2cccc3cccc(c23)N1CCCN1CCN(c2ccc(F)cc2)CC1,-8.3% [at 35.3 µM],
CCCCC(CC)(CO)CO,-4.43%,
O=C1[C@H](CC[C@H](O)c2ccc(F)cc2)[C@@H](c2ccc(O)cc2)N1c1ccc(F)cc1,,19 µM (active)
CC(=O)O[C@@H]1C(=O)O[C@@H]2[C@H]1OC(=O)[C@@H]2OC(C)=O,-23.8% [at 35.3 µM],
CCN(CC)C(C)=O,2.44%,
OCCC1CCCCN1 (stereo not given),-11.9%,
COC(Cc1ccccc1)OC,15.6%,
CCCCOC(=O)/C=C\C(=O)OCCCC,3.27%,
COC(=O)C(C)=O,-2.07%,
Cc1cc(CC(=O)O)c(C)n1-c1ccc(Cl)cc1,0.59% [at 35.3 µM],
O=C(c1ccccc1)c1ccc2n1CCC2C(=O)O (stereo not given),0.279% [at 35.3 µM],
CC1CCc2cc(F)cc3c(=O)c(C(=O)O)cn1c23 (stereo not given),5.98% [at 35.3 µM],
CCCCCCCCCCCCCCCBr,-0.964% [at 35.3 µM],

SMILES,"activity change, negative = cytotoxic",Potency
CCCCCCCCCCCCC(=O)O,-0.89%,
O=C(O)C(c1ccc(Cl)cc1)c1ccc(Cl)cc1,-3.29%,
O=C(O)Cc1cc(I)c(Oc2ccc(O)c(I)c2)c(I)c1,8.73%,
N#Cc1cc2ccccc2c2ccccc12,-20%,
N#CCCNCCC#N,4.86%,
CCOC(=S)SSC(=S)OCC,10.9%,
Cc1cccc(OCCOc2cccc(C)c2)c1,-22.8%,
Cc1c(Cn2ccnc2)c2ccccc2n1CCC(=O)O,3.69% [at 35.3 µM],
NC(N)=N/N=C/c1c(Cl)cccc1Cl,-22.3% [at 35.3 µM],
CC(C)NCC(O)c1cc(O)cc(O)c1 (stereo not given),0.108% [at 35.3 µM],
CC[C@H](C)[C@H](N)C(=O)O,0.976% [at 35.3 µM],
O=c1[nH]cnc2ccccc12,-3.41%,
Cc1ncsc1CCO,8.76%,
CC(=O)OC/C=C/c1ccccc1,5.81%,
NC(=S)N/N=C/c1cccnc1,7.2% [at 35.3 µM],
CC(C)c1ccccc1C(C)C,-24%,
O=S1(=O)N=C(O)c2ccccc21,1.23% [at 35.3 µM],
O=C(O)/C=C/c1cnc[nH]1,-5.04%,
CCCCCOC(=O)COc1cc(N2C(=O)C3=C(CCCC3)C2=O)c(F)cc1Cl,4.89%,
CC(C)c1cccc(C(C)C)c1NC(=O)NS(=O)(=O)c1cc(C(C)(C)O)co1,10.7%,
